Assay outcomes as filed in PubChem BioAssay.
LYPLA1 counter: LYPLA1 inhibitors, primary screen, counter-screen for PME1 inhibitor project, biochemical, fluorescence polarization, FP-Rh probe ABPP. inhibition, % at 5.9 µM. recombinant LYPLA1. AID 2174, 2009. 0.16% of 320,000 active. Acyl-protein thioesterase 1 (Homo sapiens), O75608;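 active means inhibition above the mean of all tested compounds plus 3 SD, set per campaign, cut at about 14% in these data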;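 further: inhibitors block serine hydrolase probe labeling of LYPLA1 so polarization falls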
PME-1 inh: PME-1 inhibitors via competitive probe labeling, primary screen, biochemical, fluorescence polarization, FP-Rh probe, HTS. inhibition, % at 5.9 µM. recombinant PME-1. 0.53% of 320,000 active. AID 2130, 2009;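 active means inhibition above the campaign mean of all compounds plus 3 SD, cut at about 26% in these data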;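 further: competitive labeling of PME-1 active site by serine hydrolase directed probe; inhibitors block probe labeling so polarization falls and inhibition rises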
Target sequence (Q9Y570 whole entry, looked up): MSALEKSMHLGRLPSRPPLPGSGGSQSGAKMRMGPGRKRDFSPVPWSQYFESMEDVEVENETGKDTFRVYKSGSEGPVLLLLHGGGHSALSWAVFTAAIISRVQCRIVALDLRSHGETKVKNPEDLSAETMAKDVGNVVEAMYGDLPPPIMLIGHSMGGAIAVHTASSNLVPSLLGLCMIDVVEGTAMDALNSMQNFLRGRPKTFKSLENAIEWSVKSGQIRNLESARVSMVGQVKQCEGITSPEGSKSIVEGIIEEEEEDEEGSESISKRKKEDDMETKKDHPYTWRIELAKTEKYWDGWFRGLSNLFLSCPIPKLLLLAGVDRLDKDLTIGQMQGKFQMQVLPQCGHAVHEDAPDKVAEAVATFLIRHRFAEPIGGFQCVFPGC
PREPL inh: PREPL enzyme inhibitors, primary screen, biochemical, fluorescence polarization; recombinant PREPL, fluorescence polarization activity-based probe; 0.68% of 320,000 active; AID 2751, 2010; inhibition, % at 5.96 µM; in the data active means inhibition above about 43%
LYPLA2 inh: LYPLA2 inhibitors, primary screen, counter-screen for PME1 inhibitor project, biochemical, fluorescence polarization, FP-Rh probe ABPP. inhibition, % at 5.9 µM. recombinant LYPLA2. 0.38% of 320,000 active;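 active means inhibition above the screen-wide mean plus 3 SD, limit set per campaign, cut at about 26% in these data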
Target sequence (O95372 whole entry, looked up): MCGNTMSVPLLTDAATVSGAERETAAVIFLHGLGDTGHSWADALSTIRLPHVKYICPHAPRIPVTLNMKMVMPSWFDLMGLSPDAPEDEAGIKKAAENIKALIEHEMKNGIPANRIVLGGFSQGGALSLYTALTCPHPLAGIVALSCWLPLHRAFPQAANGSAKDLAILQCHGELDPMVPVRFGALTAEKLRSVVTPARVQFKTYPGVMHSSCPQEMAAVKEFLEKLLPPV
Fam108B counter: mouse Fam108B serine hydrolase inhibitors, primary screen, counter-screen for RBBP9 inhibitor project, biochemical, fluorescence polarization; inhibition, % at 9.51 µM; 0.33% of 300,000 active; recombinant Fam108B, FP-Rh probe fluorescence polarization;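 active means inhibition above the screen mean inhibition plus 3 SD, computed separately per campaign, cut at about 18% in these data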;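 further: inhibitors lower polarization as less probe binds the enzyme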
A number is an active result; . = inactive; / = not tested or not shown. Shown are actives, neighbours in structure and some others; about 1.3% of the full set was active somewhere.

SMILES	LYPLA1 counter	PME-1 inh	PREPL inh	LYPLA2 inh	Fam108B counter
O=C(N/N=C/c1ccco1)/C(=C/c1cccc([N+](=O)[O-])c1)NC(=O)c1ccccc1	.	.	47	.	.
COc1c(S(=O)(=O)NCCN2CCOCC2)ccc(Cl)c1Cl	.	.	43.8	.	.
O=C1O/C(=C/c2ccccc2)c2ccccc21	.	.	.	.	.
Cc1cc(-c2ccccc2)nc(N/N=C/c2ccc(O)cc2O)n1	.	40	.	.	.
CCOC(=O)N1CCN(C(=O)CCCn2c(=O)[nH]c3ccccc3c2=O)CC1	.	.	.	.	.
CC(C)CCNC(=O)CN(C(=O)CCC(=O)Nc1nccs1)C1CCCCC1	.	.	.	.	.
CCCCNc1ncnc2sc3c(c12)CCN(CCC)C3	.	.	.	.	.
CCC(=NCc1ccc(Cl)c(Cl)c1)c1nc(-c2ccco2)oc1O	.	.	74	.	.
C=CC[C@@H]1C=C(C)C[C@H](C)C[C@H](OC)[C@H]2O[C@@](O)(C(=O)C(=O)N3CCCC[C@H]3C(=O)O[C@H](/C(C)=C/[C@@H]3CC[C@@H](O)[C@H](OC)C3)[C@H](C)[C@@H](O)CC1=O)[C@H](C)C[C@@H]2OC	.	.	55.3	.	.
C[C@H](NC(=O)N1CCn2c1nc1ccccc12)C(=O)NCc1ccccc1	.	.	.	.	.
CCCOc1ccc(/C=N/NC(=S)Nc2ccccc2[N+](=O)[O-])c(O)c1	.	30.4	.	.	.
O=C(CSc1cccc(C(F)(F)F)c1)Nc1cc(S(=O)(=O)N2CCCC2)ccc1Cl	.	48.6	.	.	.
Cc1cc(-c2ccc(N=Nc3c(S(=O)(=O)O)cc4cc(S(=O)(=O)O)cc(N)c4c3O)c(C)c2)ccc1N=Nc1c(S(=O)(=O)O)cc2cc(S(=O)(=O)O)cc(N)c2c1O	.	.	.	.	36.1
CCN1CCN(c2nc3c(c(=O)[nH]c(=O)n3C)n2CCSc2nc3ccccc3s2)CC1	.	.	.	.	.
CCc1nnc(NC(=O)c2sc3nc4c(cc3c2N)CCCCCC4)s1	.	29	.	.	.
Cc1ccc(S(=O)(=O)NC(C)C(=O)NC(C)c2cccs2)cc1 (centres undefined)	.	.	.	.	.
Oc1ccc(N=Nc2ccc3c(c2)OCO3)c2ccccc12	.	.	.	.	.
O=C(CNc1ccc(F)cc1)N/N=C/c1c(O)ccc2ccccc12	.	36.6	.	.	.
NC(=O)c1ccc(Oc2ccc(-c3nnco3)cc2)c([N+](=O)[O-])c1	.	.	.	.	.
O=C(CN1CCN(c2ccc(O)cc2)CC1)Nc1cc(S(=O)(=O)N2CCCC2)ccc1Cl	.	36.9	.	.	.
Cc1cccc(NC(=O)CN2C(=O)S/C(=C\c3ccc(O)c([N+](=O)[O-])c3)C2=O)c1	.	33.5	.	81.2	.
COc1cc(C2Nc3cccc4cccc(c34)N2)ccc1O	.	27	.	.	.
O=C1c2ccccc2C(=O)N1c1cccc(-c2csc(Nc3ccc4c(c3)OCO4)n2)c1	.	.	.	.	21
COc1ccc(C)cc1NC(=O)NNC(=O)c1cc2ccccc2cc1O	.	26	.	.	.
COC(=O)CCNC(=O)CCc1ccc(S(=O)(=O)N2CCCCCC2)cc1	.	.	.	.	/
SMILES	LYPLA1 counter	PME-1 inh	PREPL inh	LYPLA2 inh	Fam108B counter
Oc1ccc(CN2CCc3ccccc3C2)c2cccnc12	.	.	45	.	.
COc1ccc(/C=N/NC(=S)Nc2ccccc2[N+](=O)[O-])cc1O	.	34.8	.	.	.
CCc1ccc(OC)c(S(=O)(=O)Nc2ccc(Cc3ccncc3)cc2)c1	.	27	.	.	.
CC(C)(C)c1ccc(OCC(=O)N/N=C/c2ccc(N3CCOCC3)cc2)cc1	.	.	64.6	.	.
COc1ccc(S(=O)(=O)N(C)C)cc1NC(=O)c1ccc(OCC(=O)N2CCOCC2)c(OC)c1	.	.	.	.	.
COc1ccc(C2CC(c3ccccc3)=NN2C(=O)COC(=O)C2(C)CC2(Cl)Cl)cc1 (centres undefined)	.	.	.	.	.
O=c1cc(-c2ccccc2Cl)oc2c(NS(=O)(=O)c3cc(Cl)cc(Cl)c3O)ccc(O)c12	.	57	.	.	.
O=C(CC12CC3CC(CC(C3)C1)C2)NCc1ccc(F)cc1	.	.	.	.	.
Cc1ccc(C)c(S(=O)(=O)Nc2cc3c4c(c2)CCC(=O)N4CCC3)c1	.	.	.	.	.
O=C(c1cn(-c2ccccc2)nc1-c1cccnc1)N1CCCC(C(F)(F)F)C1 (centres undefined)	.	.	.	.	.
COc1ccc(S(=O)(=O)N(C)C)cc1NC(=O)Cc1c[nH]c2ccccc12	.	78	.	.	.
CN(CC(=O)Nc1c(Cl)cccc1Cl)C(=O)c1ccc2nc[nH]c2c1	.	.	.	.	.
O=C(CN1C(=O)c2ccc([N+](=O)[O-])cc2C1=O)Nc1ccccc1N1CCCC1	.	.	.	.	.
COc1ccc(/C=N/Nc2cc(C)nc(-n3nc(C)cc3C)n2)c(OC)c1	.	54	.	.	.
Cc1ccc(SCc2nc3ccccc3n2CC(=O)Nc2ccccc2)cc1	.	.	53	.	.
COc1cc(/C=N/NC(=S)Nc2cccc(S(=O)(=O)N(C)C)c2)ccc1O	.	39.3	.	.	.
CCOc1ccc(CCNC(=O)C2CC(=O)N(c3ccc4c(c3)OCCO4)C2)cc1OCC (centres undefined)	.	.	.	.	.
O=S(=O)(Nc1ccc(Cc2ccncc2)cc1)c1ccc(Cl)c(Cl)c1	.	.	.	.	.
Cc1cc(C)n(CC(=O)NNC(=O)COc2ccc(Br)cc2F)n1	/	/	.	/	/
C[C@H](CO)N1C[C@H](C)[C@@H](CN(C)C(=O)Nc2ccc3c(c2)OCO3)Oc2ccc(NC(=O)Nc3ccc4c(c3)OCO4)cc2C1=O	/	/	.	/	/
N#C/C(=C\c1ccccc1C(=O)O)c1nc2ccccc2[nH]1	.	.	.	.	.
Cc1ccc(O)c(C(=O)c2cc(C#N)c(=O)n(-c3nccs3)c2)c1	.	33	.	.	.
CCOc1ccc(/C=N/NC(=O)c2cc3c(OC)cccc3[nH]2)cc1	.	.	.	.	.
O=C(O)c1ccccc1-c1ccccc1C(=O)Nc1ccc(-c2nc3cc(Cl)ccc3o2)cc1	.	31	.	.	.
C[C@H]1COC2=C1C(=O)C(=O)c1c2ccc2c1CCCC2(C)C	.	.	.	48.0	.
SMILES	LYPLA1 counter	PME-1 inh	PREPL inh	LYPLA2 inh	Fam108B counter
O=C(O)c1ccc(-c2cccc(Cl)c2)o1	.	.	.	.	.
CC(NC(=O)CCCn1cc([N+](=O)[O-])cn1)c1ccccc1 (centres undefined)	.	.	.	.	.
COc1ccc2[nH]c(=O)c(-c3noc(-c4ccccc4)n3)cc2c1	.	49	.	.	.
COc1ccc(-c2ccc(NS(=O)(=O)c3cc([N+](=O)[O-])c(C)c([N+](=O)[O-])c3)cc2)nn1	.	.	.	.	.
Cc1cccc(NC(=O)CCC(=O)OCC(=O)c2ccc(Oc3ccc([N+](=O)[O-])cc3)cc2)c1	.	.	.	31.2	.
CC1Cc2ccccc2N1C(=O)COC(=O)Cc1ccc(F)cc1 (centres undefined)	.	.	.	.	.
Cc1ccc(C)n1Cc1ccc(C(=O)O)cc1	.	.	.	.	37.4
CN(C)S(=O)(=O)c1cccc(NC(=S)NNC(=O)c2cc3ccccc3cc2O)c1	.	26.7	.	.	/
